# Reference: PubChem BioAssay (EPA / NIEHS)
# Inconclusive results are not listed. Calls of active or inactive are those of the source. The calls were made as follows, unless noted: active = hit-call score of the fitted dose curve at least 0.9, where 1 is the maximum; inconclusive = response in the unintended direction; inactive = score below 0.9.
# What was measured:
# [1] = test system: zebrafish Estrogen Receptor (ER2b), gene 317733; experiment: ATG_zfER2b_XSP2: Attagene TRANS-FACTORIAL Multi-Species (XSP2) HepG2 Assay for zebrafish Estrogen Receptor (ER2b) (AID 2283823);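 also: fitted upward as reporter gain over DMSO so potency reflects activation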
# In short: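 HepG2 human liver cells transiently transfected with multiplexed GAL4-UAS reporter units expressing chimeric NR-Gal4 proteins; compounds dosed for 24 h. Reporter mRNA quantified by RT-PCR, 6-FAM labelling and capillary electrophoresis; gain-of-signal fitted against DMSO baseline.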
# [2] = target: Peroxisome proliferator-activated receptor gamma (Homo sapiens) (UniProt P37231); experiment: ATG_hPPARg_XSP2: Attagene TRANS-FACTORIAL Multi-Species (XSP2) HepG2 Assay for human Peroxisome Proliferator-activated Receptor gamma (PPARg) (AID 2283829);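 also: actives raise reporter mRNA above DMSO so AC50 reflects PPARg activation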
# Peroxisome proliferator-activated receptor gamma (Homo sapiens), sequence (P37231 whole entry, looked up, the tested form may be a part): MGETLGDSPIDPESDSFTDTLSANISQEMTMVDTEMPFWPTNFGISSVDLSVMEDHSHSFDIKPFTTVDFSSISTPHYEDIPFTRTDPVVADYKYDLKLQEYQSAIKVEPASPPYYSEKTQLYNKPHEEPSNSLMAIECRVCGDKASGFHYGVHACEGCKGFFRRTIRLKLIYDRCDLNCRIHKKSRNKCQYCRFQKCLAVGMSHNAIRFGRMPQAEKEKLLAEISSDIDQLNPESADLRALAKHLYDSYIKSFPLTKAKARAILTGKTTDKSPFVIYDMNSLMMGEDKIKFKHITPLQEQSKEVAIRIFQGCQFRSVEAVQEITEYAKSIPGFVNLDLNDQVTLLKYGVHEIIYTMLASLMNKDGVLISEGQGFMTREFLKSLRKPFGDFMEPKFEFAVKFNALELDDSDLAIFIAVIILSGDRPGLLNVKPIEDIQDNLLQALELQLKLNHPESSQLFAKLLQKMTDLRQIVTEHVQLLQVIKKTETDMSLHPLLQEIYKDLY
# In short: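 Reporter transcripts were measured by RT-PCR, fluorescent labeling, HpaI digestion and capillary electrophoresis, relative to DMSO, 24 h post-dosing. Transiently transfected HepG2 expressed NR-Gal4 chimeras regulating GAL4-UAS reporters; medium contained 3 nM 6-alpha-fluorotestosterone plus 1.5 nM norgestrel.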
# [3] = target: mouse Peroxisome Proliferator-activated Receptor gamma (PPARg), Pparg (gene 19016) (UniProt P37238); experiment: ATG_mPPARg_XSP2: Attagene TRANS-FACTORIAL Multi-Species (XSP2) HepG2 Assay for mouse Peroxisome Proliferator-activated Receptor gamma (PPARg) (AID 2283830);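 also: hits are gains in reporter mRNA above DMSO so AC50 marks activation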
# mouse Peroxisome Proliferator-activated Receptor gamma (PPARg), Pparg (gene 19016), sequence (P37238 whole entry, looked up, the tested form may be a part): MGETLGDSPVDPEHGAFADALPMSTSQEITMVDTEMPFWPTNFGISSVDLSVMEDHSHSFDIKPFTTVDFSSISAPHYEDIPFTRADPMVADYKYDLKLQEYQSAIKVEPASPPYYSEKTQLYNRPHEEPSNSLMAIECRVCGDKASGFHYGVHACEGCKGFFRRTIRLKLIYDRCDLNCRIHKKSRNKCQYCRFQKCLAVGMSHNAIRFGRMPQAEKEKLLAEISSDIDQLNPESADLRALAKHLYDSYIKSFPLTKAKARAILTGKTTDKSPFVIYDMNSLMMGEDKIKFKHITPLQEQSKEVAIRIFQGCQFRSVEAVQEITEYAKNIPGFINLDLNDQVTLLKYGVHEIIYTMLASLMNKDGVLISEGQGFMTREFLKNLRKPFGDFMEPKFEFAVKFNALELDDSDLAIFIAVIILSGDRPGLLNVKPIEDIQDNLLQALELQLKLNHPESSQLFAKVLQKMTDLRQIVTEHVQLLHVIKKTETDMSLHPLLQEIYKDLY
# In short: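 HepG2 cells transiently transfected with GAL4-UAS reporter units for chimeric NR-Gal4 proteins including mouse PPARg, exposed 24 h; medium contained 3 nM 6-alpha-fluorotestosterone and 1.5 nM norgestrel. Reporter mRNA quantified by RT-PCR, HpaI digestion and capillary electrophoresis, vs DMSO.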
# [4] = target: Nuclear receptor subfamily 1 group I member 2 (Mus musculus) (UniProt O54915); experiment: ATG_mPXR_XSP2: Attagene TRANS-FACTORIAL Multi-Species (XSP1) HepG2 Assay for mouse Pregnane X Receptor (PXR) (AID 2283831)
# Nuclear receptor subfamily 1 group I member 2 (Mus musculus), sequence (O54915 whole entry, looked up, the tested form may be a part): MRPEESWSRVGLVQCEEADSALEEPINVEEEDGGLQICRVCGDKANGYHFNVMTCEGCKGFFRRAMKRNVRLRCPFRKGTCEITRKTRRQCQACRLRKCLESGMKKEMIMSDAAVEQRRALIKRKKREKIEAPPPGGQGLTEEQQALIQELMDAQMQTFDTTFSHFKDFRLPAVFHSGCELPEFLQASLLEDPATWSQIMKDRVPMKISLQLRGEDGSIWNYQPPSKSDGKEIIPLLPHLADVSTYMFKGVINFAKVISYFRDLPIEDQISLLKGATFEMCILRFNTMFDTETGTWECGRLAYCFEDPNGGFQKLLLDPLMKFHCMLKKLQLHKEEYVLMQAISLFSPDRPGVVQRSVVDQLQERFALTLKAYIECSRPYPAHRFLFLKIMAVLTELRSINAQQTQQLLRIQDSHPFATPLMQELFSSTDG
# In short: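 Reporter transcripts measured after 24 h dosing by RT-PCR with 6-FAM labelling, HpaI digestion and capillary electrophoresis. Transiently transfected HepG2 with NR-Gal4 chimeras; increase over DMSO baseline scored.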
# [5] = target: zebrafish Thyroid Hormone Receptor alpha (TRa), thraa (gene 30670) (UniProt Q98867); experiment: ATG_zfTRa_XSP2: Attagene TRANS-FACTORIAL Multi-Species (XSP1) HepG2 Assay for zebrafish Thyroid Hormone Receptor alpha (TRa) (AID 2283832);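 also: actives raise zebrafish TRa-Gal4 reporter transcript above DMSO baseline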
# zebrafish Thyroid Hormone Receptor alpha (TRa), thraa (gene 30670), sequence (Q98867 whole entry, looked up, the tested form may be a part): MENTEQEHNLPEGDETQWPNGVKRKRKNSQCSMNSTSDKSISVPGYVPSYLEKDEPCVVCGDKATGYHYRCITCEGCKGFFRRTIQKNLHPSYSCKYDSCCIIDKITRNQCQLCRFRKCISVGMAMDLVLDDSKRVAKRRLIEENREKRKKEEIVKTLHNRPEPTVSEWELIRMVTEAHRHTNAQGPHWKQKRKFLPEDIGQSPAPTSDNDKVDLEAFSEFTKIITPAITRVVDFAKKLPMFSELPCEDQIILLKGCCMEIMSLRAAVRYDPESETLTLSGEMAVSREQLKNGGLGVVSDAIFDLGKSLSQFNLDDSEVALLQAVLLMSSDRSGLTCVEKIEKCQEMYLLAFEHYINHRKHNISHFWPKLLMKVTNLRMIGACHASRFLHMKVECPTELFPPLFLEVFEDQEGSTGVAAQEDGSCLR
# In short: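 HepG2 cells transiently transfected with multiplexed GAL4-UAS reporter units expressing chimeric NR-Gal4 proteins; 24 h after dosing, reporter mRNA measured by RT-PCR, FAM labelling, HpaI digestion and capillary electrophoresis; gain of signal versus DMSO baseline.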
# [6] = test system: zebrafish Peroxisome Proliferator-activated Receptor gamma (PPARg), gene 557037; experiment: ATG_zfPPARg_XSP2: Attagene TRANS-FACTORIAL Multi-Species (XSP2) HepG2 Assay for zebrafish Peroxisome Proliferator-activated Receptor gamma (PPARg) (AID 2283833);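 also: actives increase reporter signal over DMSO so AC50 reflects activation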
# In short: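 After 24 h chemical exposure, RNA from transiently transfected HepG2 (chimeric NR-Gal4 TRANS reporters) was reverse-transcribed, PCR-amplified, 6-FAM-labelled, HpaI-cut and sized by capillary electrophoresis. Induction was scored in the positive direction relative to DMSO.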
# [7] = test system: turtle Thyroid Hormone Receptor, alpha (TRa), gene 101949057; experiment: ATG_trTRa_XSP2: Attagene TRANS-FACTORIAL Multi-Species (XSP1) HepG2 Assay for turtle Thyroid Hormone Receptor, alpha (TRa) (AID 2283834);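 also: hits raise reporter mRNA over the DMSO baseline so AC50 marks activators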
# In short: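 Turtle TRa-Gal4 chimera activity in transfected human HepG2 cells: reporter transcripts quantified by RT-PCR, 6-FAM labelling and capillary electrophoresis 24 h post-dosing; positive direction versus DMSO, medium containing 3 nM 6-alpha-fluorotestosterone and 1.5 nM norgestrel.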
# [8] = ATG_M_61_XSP2: Attagene TRANS-FACTORIAL Multi-Species (XSP2) HepG2 Assay for M61 Transcription Factor (Internal Marker) (AID 2283835; active = hit-call score of the fitted dose curve at least 0.9, where 1 is the maximum; inactive = score below 0.9;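 also: reporter mRNA of an internal background marker read by RT-PCR and capillary electrophoresis; active means a rise in signal above the DMSO baseline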)
# In short: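 HepG2 cells transiently transfected with multiple GAL4-UAS reporter units; 3 nM 6-alpha-fluorotestosterone and 1.5 nM norgestrel present to stimulate androgen receptor. After 24 h compound exposure, reporter mRNA measured by RT-PCR and capillary electrophoresis fluorescence, gain-of-signal versus DMSO baseline.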
# [9] = target: zebrafish Thyroid Hormone Receptor beta (TRb), thrb (gene 30607) (UniProt Q9PVE4); experiment: ATG_zfTRb_XSP2: Attagene TRANS-FACTORIAL Multi-Species (XSP1) HepG2 Assay for zebrafish Thyroid Hormone Receptor beta (TRb) (AID 2283836);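 as to AC50: potency for induction of reporter signal above DMSO so agonist direction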
# zebrafish Thyroid Hormone Receptor beta (TRb), thrb (gene 30607), sequence (Q9PVE4 whole entry, looked up, the tested form may be a part): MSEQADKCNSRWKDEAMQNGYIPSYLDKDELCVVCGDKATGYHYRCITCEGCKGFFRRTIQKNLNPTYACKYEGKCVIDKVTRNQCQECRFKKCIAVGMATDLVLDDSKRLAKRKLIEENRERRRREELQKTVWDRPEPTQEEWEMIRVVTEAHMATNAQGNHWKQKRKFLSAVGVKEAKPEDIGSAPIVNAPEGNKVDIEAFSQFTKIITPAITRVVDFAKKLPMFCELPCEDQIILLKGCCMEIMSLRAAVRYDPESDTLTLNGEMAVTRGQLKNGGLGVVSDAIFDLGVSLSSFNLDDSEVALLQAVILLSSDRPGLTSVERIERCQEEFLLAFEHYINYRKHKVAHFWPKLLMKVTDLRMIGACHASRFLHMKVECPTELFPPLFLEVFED
# In short: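 HepG2 cells transiently transfected with multiplexed GAL4-UAS reporter units expressing chimeric NR-Gal4 proteins; read 24 h after dosing. Reporter mRNA quantified by RT-PCR, 6-FAM labelling, HpaI digest and capillary electrophoresis; gain of signal fitted relative to DMSO.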
# [10] = target: human Thyroid hormone Receptor alpha (TRa), THRA (gene 7067) (UniProt P10827); experiment: ATG_hTRa_XSP2: Attagene TRANS-FACTORIAL Multi-Species (XSP2) HepG2 Assay for human Thyroid hormone Receptor alpha (TRa) (AID 2283838)
# human Thyroid hormone Receptor alpha (TRa), THRA (gene 7067), sequence (P10827 whole entry, looked up, the tested form may be a part): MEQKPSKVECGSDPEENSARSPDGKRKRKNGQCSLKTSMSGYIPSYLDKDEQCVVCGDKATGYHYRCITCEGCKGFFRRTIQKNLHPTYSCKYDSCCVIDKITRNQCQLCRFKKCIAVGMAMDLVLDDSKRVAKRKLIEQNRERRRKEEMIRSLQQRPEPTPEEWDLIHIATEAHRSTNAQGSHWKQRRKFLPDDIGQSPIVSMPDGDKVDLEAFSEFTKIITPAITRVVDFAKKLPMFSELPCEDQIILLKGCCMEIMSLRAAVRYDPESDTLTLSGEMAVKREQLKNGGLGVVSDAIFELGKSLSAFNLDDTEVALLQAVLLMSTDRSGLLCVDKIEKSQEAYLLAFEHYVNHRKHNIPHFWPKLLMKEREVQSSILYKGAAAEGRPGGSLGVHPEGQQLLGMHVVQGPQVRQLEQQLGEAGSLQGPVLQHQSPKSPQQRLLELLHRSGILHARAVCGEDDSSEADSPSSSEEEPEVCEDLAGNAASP
# In short: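 HepG2 cells transiently transfected with multiplexed GAL4-UAS reporter units and exogenous NR-GAL4 chimeras; 24 h chemical exposure with 3 nM 6-alpha-fluorotestosterone and 1.5 nM norgestrel present. Reporter mRNA measured by RT-PCR, FAM labelling, HpaI digestion, capillary electrophoresis; gain-of-signal versus DMSO.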
# [11] = target: human Thyroid hormone Receptor beta (TRb), THRB (gene 7068) (UniProt P10828); experiment: ATG_hTRb_XSP2: Attagene TRANS-FACTORIAL Multi-Species (XSP2) HepG2 Assay for human Thyroid hormone Receptor beta (TRb) (AID 2283840);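 also: actives raise reporter mRNA so potency reflects agonist-like gain of signal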
# human Thyroid hormone Receptor beta (TRb), THRB (gene 7068), sequence (P10828 whole entry, looked up, the tested form may be a part): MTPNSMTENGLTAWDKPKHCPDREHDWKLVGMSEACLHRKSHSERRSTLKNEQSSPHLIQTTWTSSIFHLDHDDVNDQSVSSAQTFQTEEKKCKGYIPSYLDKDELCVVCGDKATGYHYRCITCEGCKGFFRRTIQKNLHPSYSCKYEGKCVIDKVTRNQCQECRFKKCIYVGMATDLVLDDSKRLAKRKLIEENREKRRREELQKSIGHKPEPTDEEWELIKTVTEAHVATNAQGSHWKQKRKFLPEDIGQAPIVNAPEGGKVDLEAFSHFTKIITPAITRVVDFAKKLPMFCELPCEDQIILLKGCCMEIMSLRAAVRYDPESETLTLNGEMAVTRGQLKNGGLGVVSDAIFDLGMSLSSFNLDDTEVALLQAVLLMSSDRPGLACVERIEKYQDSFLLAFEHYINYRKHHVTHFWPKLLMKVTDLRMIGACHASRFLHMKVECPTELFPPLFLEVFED
# In short: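 Activity of exogenous human TRb–Gal4 fusion measured by reporter mRNA from RT-PCR and capillary electrophoresis, 24 h after dosing transfected HepG2. 6-alpha-fluorotestosterone (3 nM) and norgestrel (1.5 nM) present. Gain-of-signal fit relative to DMSO.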
# [12] = test system: Sodium/Iodide Symporter (NIS), SLC5A5 (gene 6528); experiment: CPHEA_Stoker_NIS_Inhibition_RAIU: CPHEA's Radioactive Iodide Uptake (RAIU) Assay for Sodium/Iodide Symporter (NIS) Inhibition, Stoker and Laws Labs (AID 2283841)
# In short: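 Iodide uptake through human NIS is measured in an engineered HEK293T line. Cells take up 125I (329pM final) for 2 hours at room temperature alongside chemicals at 0.001–100uM. Retained radioactivity is counted, and the signal is expressed against DMSO controls.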
# [13] = CPHEA_Stoker_NIS_Cytotoxicity: Cytotoxicity Assessment for CPHEA's Radioactive Iodide Uptake (RAIU) Assay for Sodium/Iodide Symporter (NIS) Inhibition, Stoker and Laws Labs (AID 2283897);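 as to AC50: active means loss of ATP signal versus DMSO meaning cytotoxicity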
# In short: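 ATP luminescence (Cell Titer Glo) measured viability, with loss of signal normalized to DMSO controls. Cells: hNIS-HEK293T-EPA, seeded 40 hours prior. Dosing: 0.001–100uM, 2 hours, room temperature, uptake buffer pH 7.4.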
# [14] = target: Estrogen receptor (Homo sapiens) (UniProt P03372); experiment: ATG_hERa_XSP2: Attagene TRANS-FACTORIAL Multi-Species (XSP2) HepG2 Assay for human Estrogen Receptor (ERa) (AID 2283827)
# Estrogen receptor (Homo sapiens), sequence (P03372 whole entry, looked up, the tested form may be a part): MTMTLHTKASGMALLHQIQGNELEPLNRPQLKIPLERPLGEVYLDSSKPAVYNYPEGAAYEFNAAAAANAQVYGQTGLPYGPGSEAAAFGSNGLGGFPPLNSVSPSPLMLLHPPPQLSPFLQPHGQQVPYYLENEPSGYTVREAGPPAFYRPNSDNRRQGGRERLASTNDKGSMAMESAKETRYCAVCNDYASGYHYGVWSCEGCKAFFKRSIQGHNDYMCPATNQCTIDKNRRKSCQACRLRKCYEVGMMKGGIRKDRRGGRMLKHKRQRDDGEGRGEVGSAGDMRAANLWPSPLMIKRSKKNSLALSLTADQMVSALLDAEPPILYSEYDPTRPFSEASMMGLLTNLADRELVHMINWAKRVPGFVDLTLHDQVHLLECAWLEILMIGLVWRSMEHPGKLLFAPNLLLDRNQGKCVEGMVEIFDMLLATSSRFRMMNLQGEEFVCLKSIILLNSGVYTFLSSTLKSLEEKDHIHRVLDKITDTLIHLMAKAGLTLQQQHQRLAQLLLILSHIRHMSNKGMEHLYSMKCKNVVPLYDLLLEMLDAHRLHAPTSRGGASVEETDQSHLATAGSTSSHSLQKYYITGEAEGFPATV
# In short: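 HepG2 cells transiently transfected with multiplexed GAL4-UAS reporters driven by chimeric receptor-Gal4 proteins, dosed 24 h with 3 nM 6-alpha-fluorotestosterone and 1.5 nM norgestrel present. Reporter mRNA by RT-PCR and capillary electrophoresis; gain-of-signal fit versus DMSO.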
# [15] = test system: frog Estrogen Receptor (ER2), gene 100174814; experiment: ATG_frER2_XSP2: Attagene TRANS-FACTORIAL Multi-Species (XSP2) HepG2 Assay for frog Estrogen Receptor (ER2) (AID 2283828)
# In short: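 Human liver HepG2, transient MRTU transfection (TRANS format, exogenous NR–Gal4). 24 h cpd exposure. Total RNA → RT → PCR → FAM label → HpaI cut → CE. Positive direction vs DMSO.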
# [16] = target: frog Thyroid hormone Receptor alpha (TRa), thra-a (gene 397942) (UniProt P15204); experiment: ATG_frTRa_XSP2: Attagene TRANS-FACTORIAL Multi-Species (XSP2) HepG2 Assay for frog Thyroid hormone Receptor alpha (TRa) (AID 2283839);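 also: AC50 reflects induction of frog TRa-driven reporter mRNA above DMSO baseline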
# frog Thyroid hormone Receptor alpha (TRa), thra-a (gene 397942), sequence (P15204 whole entry, looked up, the tested form may be a part): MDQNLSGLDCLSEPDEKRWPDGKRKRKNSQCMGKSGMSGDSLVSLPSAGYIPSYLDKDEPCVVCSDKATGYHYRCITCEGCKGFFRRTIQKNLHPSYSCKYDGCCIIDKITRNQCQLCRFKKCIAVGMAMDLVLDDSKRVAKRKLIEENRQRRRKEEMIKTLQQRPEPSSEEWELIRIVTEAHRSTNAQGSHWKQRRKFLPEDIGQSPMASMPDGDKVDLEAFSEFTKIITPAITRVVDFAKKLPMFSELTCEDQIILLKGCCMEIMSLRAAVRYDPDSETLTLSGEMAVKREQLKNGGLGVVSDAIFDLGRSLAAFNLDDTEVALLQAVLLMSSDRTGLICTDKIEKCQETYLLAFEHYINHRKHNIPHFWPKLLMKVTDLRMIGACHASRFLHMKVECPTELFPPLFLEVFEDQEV
# In short: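 Reporter transcripts were measured by RT-PCR with capillary electrophoresis after 24 h dosing of HepG2 carrying transiently transfected multi-reporter units, including a chimeric frog TRa-GAL4 construct. Activity was taken as increase over DMSO vehicle.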
smiles,measurement,setting,value
CCN(CC)C(=S)SSC(=S)N(CC)CC,outcome,[1],inactive
same,AC50,[2],34.9 µM (active)
same,AC50,[3],42.9 µM (active)
same,AC50,[4],5.57 µM (active)
same,outcome,[5],inactive
same,outcome,[6],inactive
same,outcome,[7],inactive
same,outcome,[8],inactive
same,outcome,[9],inactive
same,outcome,[10],inactive
same,outcome,[11],inactive
same,outcome,[12],inactive
same,outcome,[13],inactive
O=S(=O)(O)CCC(F)(F)C(F)(F)C(F)(F)C(F)(F)C(F)(F)C(F)(F)F,outcome,[12],inactive
OCC(CO)(CO)CO,outcome,[12],inactive
same,outcome,[13],inactive
C=CCc1cc(S(=O)(=O)c2ccc(O)c(CC=C)c2)ccc1O,AC50,[1],17.4 µM (active)
same,AC50,[14],2.71 µM (active)
same,outcome,[15],inactive
same,AC50,[2],5.26 µM (active)
same,AC50,[3],19.2 µM (active)
same,outcome,[4],inactive
same,outcome,[6],inactive
same,outcome,[7],inactive
same,outcome,[8],inactive
same,AC50,[16],1.72 µM (active)
same,AC50,[12],38.9 µM (active)
same,AC50,[13],36.8 µM (active)
CC(C)C(=O)Nc1ccc([N+](=O)[O-])c(C(F)(F)F)c1,AC50,[1],70.8 µM (active)
same,AC50,[14],27.2 µM (active)
same,outcome,[15],inactive
same,AC50,[2],53.9 µM (active)
same,AC50,[3],82.6 µM (active)
same,AC50,[4],100 µM (active)
same,outcome,[5],inactive
same,outcome,[6],inactive
same,AC50,[7],35.9 µM (active)
same,outcome,[8],inactive
same,AC50,[9],65.2 µM (active)
same,AC50,[10],50.1 µM (active)
same,AC50,[16],42.2 µM (active)
same,AC50,[11],62.4 µM (active)
same,outcome,[12],inactive
same,outcome,[13],inactive
NC(=O)N1c2ccccc2C=Cc2ccccc21,outcome,[12],inactive
same,outcome,[13],inactive
Cc1nccn1-c1ccc(Sc2cccc(C3(C(N)=O)CCOCC3)c2)cc1,outcome,[12],inactive
same,outcome,[13],inactive
CCCCN1C(=O)[C@@H]([C@H](O)C2CCCCC2)NC(=O)C12CCN(Cc1ccc(Oc3ccc(C(=O)O)cc3)cc1)CC2,outcome,[13],inactive
CCCCOC(=O)c1ccccc1,outcome,[12],inactive
same,outcome,[13],inactive
